The results in this text go back to PubChem BioAssay AID488932 (Broad Institute, 2010).

Results with a measured potency or affinity are listed apart. Active and inactive are the calls of the source.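 How the source made its calls: active means growth signal falls, with fitted half-maximal dose at most ten times the top valid dose; inconclusive means flat curve with a partial drop, or a poorly fitting curve; inactive means the rest, including compounds that raise signal.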

A short description of the assay: single-agent toxicity toward C. albicans – CaCi-2 strain, no fluconazole, dry powder, set 4, counter-screen for reversing antifungal drug resistance, dose response (AID 488932). As to conditions: C. albicans CaCi-2 (fluconazole-resistant clinical isolate) growth, Alamar Blue, 48 h; series mostly up to 26 µM.
Consider `O=C(c1ccc(Cl)cc1)N1CCN(c2ncnc3ccccc23)CC1`, for which the outcome was inactive. For `O=S(=O)(c1ccc(Cl)cc1)N1CCN(c2ccnc3cc(Cl)ccc23)CC1`, the result was inactive. On to `COc1ccc2c(N3CCN(C(=O)c4ccc(Cl)cc4)CC3)ccnc2c1`, for which the result was inactive.

For `O=C(c1ccccc1Cl)N1CCN(c2ccnc3cc(Cl)ccc23)CC1`, the result was inactive. With `CC(C)CC(=O)N1CCN(c2ccnc3cc(Cl)ccc23)CC1`, the result was inactive.

For `CCCC(=O)N1CCN(c2ccnc3cc(Cl)ccc23)CC1`, the outcome was inactive.

With `Cc1ccc(C(=O)N2CCN(c3ccnc4cc(Cl)ccc34)CC2)cc1`, the result was inactive. `O=C(Nc1ccc(Cl)cc1)N1CCN(c2ccnc3cc(Cl)ccc23)CC1`: the outcome was inactive. Turning to `Cc1ccc(N2CCN(C(=O)c3ccc(Cl)cc3)CC2)nn1`, the outcome was inactive. For `O=C(c1ccc(Cl)cc1)N1CCN(c2nc3ccccc3s2)CC1` the value was “inactive”; for `O=C(c1ccc(Cl)nc1)N1CCN(c2ccnc3cc(Cl)ccc23)CC1`, “inactive”. For `CC(C)C(=O)N1CCN(c2ccnc3cc(Cl)ccc23)CC1` the value was “inactive”; for `COc1ccc(C(=O)N2CCN(c3ccnc4cc(Cl)ccc34)CC2)cc1`, “inactive”. Turning to `O=C(C1CC1)N1CCN(c2ccnc3cc(Cl)ccc23)CC1`, the outcome was inactive.

As for `O=C(c1ccc(Cl)cc1)N1CCN(c2ccnc3cc(Cl)ccc23)CC1`, the outcome was inactive.

Turning to `O=C(C1CCCC1)N1CCN(c2ccnc3cc(Cl)ccc23)CC1`, the outcome was inactive.

Consider `O=C(c1ccc(Cl)c(Cl)c1)N1CCN(c2ccnc3cc(Cl)ccc23)CC1`, for which the outcome was inactive. `O=C(C1CCC1)N1CCN(c2ccnc3cc(Cl)ccc23)CC1`: the result was inactive.

On to `Cc1cc(N2CCN(C(=O)c3ccc(Cl)cc3)CC2)c2ccc(F)cc2n1`, for which the outcome was inactive. With `O=C(c1ccc(Cl)cc1)N1CCCN(c2ccnc3cc(Cl)ccc23)CC1`, the result was inactive.

`Cc1cc(N2CCN(C(=O)c3ccc(Cl)cc3)CC2)c2ccccc2n1`: the result was inactive. `O=C(c1ccc(Cl)cc1)N1CCN(c2cc(C(F)(F)F)nc3ccccc23)CC1`: the result was inactive. Take `O=C(c1ccc(Cl)cc1)N1CCN(c2ccncc2)CC1`: the outcome was inactive.
